Sampled rows, rich in hits. Any-hit rate of the full collection: about 2.2%.
MITF TRPM1 inh: inhibitors of MITF-driven TRPM1 promoter in melanoma cells; inhibition, % at 12.5 µM; 330,000 compounds, 0.83% hits; SK-MEL-5 TRPM1 promoter luciferase, 24 h; AID 488899;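 active = mean inhibition across replicates of 60% or more, whatever share of single replicates reaches that level; inconclusive = some that reach 60%, reason not given; inactive = mean inhibition across replicates below 60%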
PAX8 reporter: inhibitors of PAX8 transcriptional activity in RMG-I cells; RMG-I TPO-luciferase reporter, SteadyGlo, 24 h; inhibition, % at 12.6 µM; 360,000 compounds, 1.2% hits; AID 652154;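 active = mean replicate inhibition at least 60% with every replicate also reaching 60%; inconclusive = only one of the two criteria is met; inactive = mean below 60% and not all replicates reaching 60%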;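 note: luciferase light reporting Pax8 driven TPO promoter activity; plate controls were median of neutral control wells for no effect and mitoxantrone controls for full effect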
LGR2 inh: blocks bursicon-induced cAMP signaling via Drosophila LGR2; HEK293 LGR2, CRE-luciferase, bursicon-stimulated, 4 h; 380,000 compounds, 0.35% hits; inhibition, % at 9.99 µM;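 active = drop in luminescence signal, shown as inhibition above about 50% in the replicate tests, limit read from the data, passing the limit was not always enough; inconclusive = probably only some replicates passing the limit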;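 note: agonist challenge used bursicon conditioned medium at about half maximal strength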
EWS-Fli block: EWS/Fli transcriptional activity inhibition; A673 NR0B1-luciferase reporter, viability-normalised; inhibition, % at 12.6 µM; 350,000 compounds, 0.67% hits;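 active = mean inhibition of at least 50% after viability correction, with every replicate also passing that limit; inconclusive = mean reaches 50% but only one of two replicates passes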;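 note: firefly luciferase signal divided by Alamar Blue viability fluorescence both relative to DMSO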
LMP1 NFkB inh: inhibitors of Epstein-Barr LMP1-induced NF-kappaB reporter. LMP1-induced NF-kappaB luciferase reporter cells, luminescence. inhibition, % at 12.5 µM. 350,000 compounds, 0.69% hits. AID 504558; in the data active = inhibition above about 41%; inconclusive = no clear call, values can overlap the other calls;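 note: 0% = neutral control wells and 100% = reference inhibitor control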
PGC1a acetyl inh: modulators of PGC1a acetylation; U2OS PGC1a acetylation, AlphaScreen anti-acetyl-lysine; with virally co-expressed GCN5 acetyltransferase; inhibition, % at 15.6 µM; 350,000 compounds, 0.17% hits; AID 651687;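 active = every replicate shows inhibition of at least 40%; inconclusive = mean inhibition at least 40% but some replicate below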;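 note: 0% = neutral control wells and 100% = positive control wells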
The depositor's hits bear a star; ? = inconclusive; . = not tested or not shown.

SMILES | MITF TRPM1 inh | PAX8 reporter | LGR2 inh | EWS-Fli block | LMP1 NFkB inh | PGC1a acetyl inh
COc1ccc(CNS(=O)(=O)c2cc(Cl)ccc2N2CC[C@@H](O)C2)cc1 | . | 45.7 | -13.0 | 54.9* | . | .
CCC(C)Nc1ccc(NC(C)CC)cc1 (centres undefined) | 97.1* | . | . | . | 22.5 | -24.9
COc1ccc2c3c([nH]c2c1)[C@@H](CO)N(C(=O)c1ccccc1)CC31CN(C(=O)c2cccc(F)c2)C1 | . | -10.5 | -19.9 | 26.9 | . | .
CCCCOC(=O)/C(=C/c1cn(C)c2ccccc12)NC(=O)c1ccc(OC)cc1 | 9.1 | 11.4 | -3.8 | -2.8 | 4.1 | .
O=C(Nc1ccccc1)N1CCCCN2[C@@H](CO)[C@H](c3ccc(C#Cc4cccnc4)cc3)[C@@H]2C1 | . | -17.8 | 4.9 | 7.3 | . | -1.3
CS(=O)(=O)N1C[C@H](O)COC[C@H]2O[C@@H](CC(=O)NCc3ccccc3)CC[C@@H]21 | . | -14.2 | 2.1 | -2.7 | . | 1.6
Cc1ccc(OCC(O)Cn2c(=N)n(Cc3ccccc3)c3ccccc32)cc1 (centres undefined) | 38.6 | . | . | . | -3.3 | -35.7
CC[n+]1c(/C=C/N(C)c2ccccc2)n(-c2ccccc2)c2ccc(-c3nc4ccccc4s3)cc21 | 90.5* | . | . | . | 50.6* | .
O=C(Cc1cccnc1)N1[C@H](CO)[C@H](c2ccccc2)[C@H]1CNCC1CCC1 | . | -3.3 | 11.2 | -0.3 | . | 1.6
Cc1nc2c(O)c3c(c(O)c2nc1C)C1C=CC3CC1 | 63.2* | 0.8 | 0.5 | -5.4 | 68.4* | .
O=C(Nc1ccccc1F)N[C@@H]1CC[C@H](CCNS(=O)(=O)c2ccc(Cl)cc2)O[C@@H]1CO | . | 8.4 | -11.3 | 0.0 | . | -7.1
CC(C(=O)NCc1ccc(Cl)cc1)n1cccc1C(=O)c1ccccc1 (centres undefined) | -7.1 | 0.2 | 6.8 | 2.1 | 74.1* | 1.5
C[N+](C)(C)C[C@H](O)CC(=O)[O-] | -1.9 | . | -5.4 | -0.8 | 51.2* | 2.5
O=C(C[C@H]1C=C[C@@H](NC(=O)Nc2ccc(F)cc2)[C@H](CO)O1)NCCN1CCCC1 | . | -5.9 | 7.1 | 3.2 | . | 6.9
O=C(N[C@H]1CC[C@H](CCNS(=O)(=O)c2ccc(Cl)cc2)O[C@H]1CO)c1ccccn1 | . | -10.0 | -5.1 | 2.0 | . | -9.2
C/C(=N\NC(=O)C1COc2ccccc2O1)c1ccccn1 (centres undefined) | 83.3* | 27.5 | 2.3 | . | 10.7 | 12.3
Nc1nc(Sc2c([N+](=O)[O-])cc(C(F)(F)F)cc2[N+](=O)[O-])n[nH]1 | 4.1 | 21.1 | -8.4 | 55.3* | -2.3 | .
C[C@H]1CN([C@@H](C)CO)C(=O)c2cc(NS(=O)(=O)c3ccc(Cl)cc3)ccc2O[C@H]1CN(C)C | . | -10.1 | -15.5 | 1.0 | . | -1.5
O=C(Nc1ccccc1)Nc1ccc2c(c1)[C@@H]1C[C@@H](CC(=O)N3CCOCC3)O[C@H](CO)[C@@H]1O2 | . | -5.6 | 7.7 | 2.4 | . | -8.8
O=C(Nc1ccc(N2CCOCC2)cc1)c1cnccn1 | 24.8 | 57.9 | 70.0* | 56.9* | 63.3* | .
COc1ccccc1NC(=O)N1CCCCN2[C@H](CO)[C@H](c3ccc(-c4ccc(C)cc4)cc3)[C@H]2C1 | . | 80.4* | 8.6 | 39.6 | . | -15.8
FC(F)(F)c1nc2ccccc2n2c(-c3ccc(Cl)cc3)nnc12 | 76.2* | . | . | . | 52.9* | 7.3
CO[C@@H]1CN(C)C(=O)c2cc(NC(C)=O)ccc2OC[C@@H](C)N(C(=O)C2CCC2)C[C@H]1C | . | 7.7 | 0.7 | 1.6 | . | .
CCCC#Cc1ccc([C@H]2[C@@H](C#N)N(C(=O)C3CCCCC3)[C@H]2CO)cc1 | . | 78.8* | 17.0 | 7.4 | . | -4.0
Cc1ccc(-c2ccc([C@@H]3[C@@H](CO)N4CCCCN(C(=O)c5ccc(F)cc5)C[C@H]34)cc2)cc1 | . | 3.3 | -8.0 | 1.2 | . | -1.6
SMILES | MITF TRPM1 inh | PAX8 reporter | LGR2 inh | EWS-Fli block | LMP1 NFkB inh | PGC1a acetyl inh
O=C(N[C@H]1CC[C@@H](CC(=O)N2CCc3ccccc3C2)O[C@@H]1CO)C1CC1 | . | -2.5 | 1.6 | 0.4 | . | 20.0
O=C(Nc1nccs1)[C@H]1[C@H](CO)[C@H]2Cn3c(cccc3=O)[C@H]2N1C(=O)C1CCCC1 | . | . | -0.5 | 18.7 | . | -1.7
O=C(Cc1cccnc1)N1CC(=O)N2[C@H](C1)[C@@H](c1ccc(C3=CCCCC3)cc1)[C@@H]2CO | . | -4.3 | 9.3 | -20.1 | . | -6.2
CC(=O)Nc1cccc(-c2ccnc3c2CC(C)(C(=O)Nc2cccc(OC(F)(F)F)c2)O3)c1 (centres undefined) | . | . | 15.9 | 52.1* | . | 5.0
O=C(C[C@H]1CC[C@H](NS(=O)(=O)c2ccc(F)cc2)[C@@H](CO)O1)N1CCc2ccccc2C1 | . | 23.4 | 4.0 | 5.4 | . | -1.7
Cc1ccccc1-c1ccc(C2[C@H]3CNC[C@@H]2N3S(=O)(=O)c2ccc(Cl)cc2)cc1 (some centres undefined) | . | 14.4 | -6.8 | 6.6 | . | -3.9
COc1ccccc1-c1nnc(Sc2nc([N+](=O)[O-])nn2C)o1 | 57.5 | . | 30.9 | . | 57.4* | -37.0
Cc1ccc(S(=O)(=O)N(C)C[C@H]2OCc3ccccc3-c3c(n(C)c4ccccc34)C(=O)N([C@@H](C)CO)C[C@@H]2C)cc1 | . | . | 9.4 | 17.3 | . | -9.1
CC(C)NC(=O)Nc1ccc2c(c1)C(=O)N(C)[C@H]1CC[C@H](CC(=O)Nc3ccccc3)O[C@@H]1CO2 | . | -5.4 | 4.3 | 1.2 | . | -0.8
CCCCCCCOC(=O)C[N+](C)(C)CCOC1CC2CCC1(C)C2(C)C (centres undefined) | 93.8* | 46.3 | 22.5 | 67.4* | 10.7 | .
COc1ccc(-c2ccc3n(c2=O)C[C@@H]2[C@@H](CO)[C@H](C(=O)NC4Cc5ccccc5C4)N[C@H]32)cc1 | . | 65.5* | 6.4 | -5.2 | . | .
CCOC(=O)[C@H]1[C@H]2COc3ccc(OC)cc3[C@@H]2N2C(=O)CN(C)C(=O)[C@@]12C | 2.8 | -11.3 | 3.9 | 0.1 | 46.6* | .
Cc1c(C)c2ccc(OCC(=O)Nc3nccs3)cc2oc1=O | 14.2 | -97.4 | 55.5* | . | 9.4 | 5.8
C=CCNC1=C(Cl)C(=O)c2ccccc2C1=O | 63.3* | 13.6 | -10.7 | 9.1 | 0.3 | .
CCCNC(=O)N1CC2(C1)CN(Cc1ccccn1)[C@@H](CO)c1c2c2ccc(OC)cc2n1C | . | . | 4.1 | -9.2 | . | 0.8
CC(C1CC1)N(Cc1ccccc1)C(=S)Nc1cccc(C(F)(F)F)c1 (centres undefined) | 11.5 | 118.1* | 20.5 | 3.4 | 3.8 | -7.4
O=C(O)/C=C/c1cnn(-c2ccccc2)c1 | 9.1 | 12.5 | 58.8* | 31.1 | 11.9 | .
COC(=O)c1ccc(Cn2cc(/C=C\[N+](=O)[O-])c3ccccc32)o1 | 30.8 | 27.5 | 0.7 | 68.1* | 12.3 | 6.7
CCCCN1C(C)=CC(=C2C(=O)c3ccccc3C2=O)C=C1C | 9.3 | -1.7 | 60.3* | -51.4 | 3.5 | 9.5
COc1cccc(S(=O)(=O)N(C)C[C@H]2Oc3ncc(C#CC(C)C)cc3C(=O)N([C@@H](C)CO)C[C@@H]2C)c1 | . | 22.1 | 23.2 | 5.7 | . | 1.4
CCOC(=O)/C(=C\c1ccc(N2CCC(c3ccccc3)=N2)cc1)C(C)=O | -78.9 | -134.3 | 22.1 | -3.0 | 87.6* | -3.7

Bioassay records deposited in PubChem BioAssay by Broad Institute.
